Screening data from PubChem BioAssay.
MCL1 BIM primary – inhibitors of human MCL1 binding to BIM-BH3 peptide; hit rate 0.68% among 320,000; GST-MCL1 / FITC-Bim-BH3 fluorescence polarization; Q07820; inhibition, % at 10.9 µM;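 active = inhibition above the mean inhibition of all tested compounds plus 3 SD, set per campaign, cut at about 40% in these data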;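 note: 0% = DMSO wells and 100% = unlabeled Bim-BH3 peptide control; higher means more loss of mP so more displacement of Bim peptide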
Target sequence (Q07820 whole entry, looked up): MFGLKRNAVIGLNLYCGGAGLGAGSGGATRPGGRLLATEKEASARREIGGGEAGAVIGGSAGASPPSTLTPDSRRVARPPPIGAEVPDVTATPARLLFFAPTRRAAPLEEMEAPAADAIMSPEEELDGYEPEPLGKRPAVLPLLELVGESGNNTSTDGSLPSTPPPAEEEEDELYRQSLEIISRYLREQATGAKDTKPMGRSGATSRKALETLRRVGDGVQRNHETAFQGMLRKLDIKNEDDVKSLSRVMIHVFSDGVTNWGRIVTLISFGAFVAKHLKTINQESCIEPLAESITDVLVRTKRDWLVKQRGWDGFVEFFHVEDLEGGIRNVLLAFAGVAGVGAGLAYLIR
GLD-1 RNA inh – GLD-1-TGE RNA interaction inhibition (C. elegans); hit rate 0.44% among 320,000; inhibition, % at 5.96 µM; purified GLD-1 + fluorescein TGE RNA, fluorescence polarization; Q17339;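 active = percent inhibition above a per-plate cutoff, the plate mean of test compounds plus 3 SD, cut at about 30% in these data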;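 note: 0% = DMSO wells with GLD-1 and probe and 100% = wells lacking GLD-1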
BCLXL inh – blocks human Bcl-xL binding to Bim BH3 peptide. AID 2129. inhibition, % at 10.9 µM. hit rate 0.7% among 320,000. Q07817. GST-Bcl-xL / FITC-Bim BH3 peptide fluorescence polarization;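 active = inhibition above the mean of all tested compounds plus 3 SD, cutoff set per campaign, cut at about 30% in these data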;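 note: 0% = DMSO wells and 100% = unlabeled Bim-BH3 peptide competitor; inhibitors lower millipolarization by displacing the labeled peptide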
Target sequence (Q07817 whole entry, looked up): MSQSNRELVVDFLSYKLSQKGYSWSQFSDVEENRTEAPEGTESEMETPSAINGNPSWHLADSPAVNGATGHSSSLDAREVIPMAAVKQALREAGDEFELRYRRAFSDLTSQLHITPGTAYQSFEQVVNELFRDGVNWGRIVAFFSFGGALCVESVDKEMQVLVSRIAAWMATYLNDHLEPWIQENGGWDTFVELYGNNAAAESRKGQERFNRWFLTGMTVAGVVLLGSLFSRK
Mcl1 Bid PPI – disrupts binding of human Mcl-1 to Bid peptide; Q07820; TR-FRET Mcl-1/Bid-Dy647 peptide binding, 1536-well; inhibition, % at 21.7 µM; hit rate 0.97% among 220,000;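 active = compounds that cut the binding signal by more than half at the single screening dose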;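 note: His-tagged Mcl-1 with europium anti-His antibody binding Bid BH3 peptide; 0% = Mcl-1 plus peptide wells and 100% = peptide-only wells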
Mcl-1 Bim block – human Bim-Mcl-1 interaction inhibition. Q07820. Bead-based flow cytometry, Bim peptide-Mcl-1 binding. inhibition, % at 10 µM. hit rate 0.1% among 190,000. AID 1009; in the data active = inhibition above about 40%;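 note: 0% = no compound tracer wells and 100% = peptide blocker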
Mcl1-Noxa inh – Mcl-1/Noxa interaction inhibition; Q07820; TR-FRET Mcl-1/Noxa peptide binding, 2 h; inhibition, % at 21.7 µM; hit rate 1.5% among 220,000;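 active = compounds that cut the protein-peptide binding signal by more than 50% relative to plate controls in a single-dose test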;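 note: His-tagged Mcl-1 with rhodamine Noxa BH3 peptide and terbium anti-His antibody; 0% = Mcl-1 plus Noxa peptide wells and 100% = peptide-only wells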
* marks the source's active call; other numbers are inactive results; x = no result shown. The list is not random: actives were taken first. Their share in the collection is about 2.3%.

SMILES	MCL1 BIM primary	GLD-1 RNA inh	BCLXL inh	Mcl1 Bid PPI	Mcl-1 Bim block	Mcl1-Noxa inh
CC(C)NC(=O)N(C)C[C@H]1Oc2ccc(NC(=O)Nc3ccccc3)cc2C(=O)N([C@@H](C)CO)C[C@@H]1C	x	1	x	x	x	x
Cc1ccc(-c2ccc(=O)n(Cc3cccc(Br)c3)n2)cc1	-4	-5	-1	x	x	x
Cc1ccc(NC(=O)CCc2c(C)nc3ncnn3c2C)cc1	-1	6	-3	-11	0	6
Cc1[nH]nc2c1C1(CCN(Cc3ccccc3)CC1)C(C#N)=C(N)O2	39	17	40*	-25	0	12
Cc1ccc2nc3sc(C(=O)Nc4c(C)[nH]c(=O)[nH]c4=O)c(N)c3cc2c1	9	-9	10	-37	-1	56*
O=C(Nc1ccc(Cl)c(Cl)c1)Nc1nc(-c2ccccc2)cs1	3	1	6	30	-2	51*
Cc1ccc(-c2nc(N3CCOCC3)sc2C(=O)N2CCCCC2)cc1	5	2	7	98*	-3	13
CC(=O)C1=C(C)NC(SCC(=O)c2ccc(F)cc2)=C(C#N)C1CC(C)C (configuration not stated)	8	5	10	-16	-9	52*
O=C(Cc1ccc(Br)cc1)NC1CCCCC1	6	-2	6	-27	-1	12
COc1ccc2c(c1)S/C(=C\C(=O)c1ccncc1)N2C	11	-41	3	-39	7	66*
Oc1[nH]c(=S)sc1/C=C1\C(c2ccccc2)=Nc2ccccc21	-73	-121	-41	-3	-6	81*
CCCOc1ncnc2c1[nH]c1ccccc12	-1	0	8	-18	0	86*
CC(C)(C)OC(=O)NCCCC1=CC2=CC(=O)C(C)(O)C(=O)C2=CO1 (configuration not stated)	37	26	34*	x	x	x
CCc1nnc(NC(=O)CS(=O)(=O)Cc2ccccc2)s1	-2	-3	1	x	x	x
CC(/C=N/n1c(-c2ccco2)n[nH]c1=S)=C\c1ccco1	19	2	0	-47	-3	42
CCOc1cc(Cl)c(S(=O)(=O)NCc2cccnc2)cc1Cl	9	2	5	x	x	x
COC(=O)[C@]12C(=O)NC[C@H](CN1c1ccc(Cl)c(C)c1)N2C	x	2	x	x	x	x
COC(=O)c1cc2sc(Cl)cc2n1CC(=O)Nc1cccc(SC)c1	-4	3	-3	96*	0	-7
CCS(=O)(=O)c1ccc(O)c(NC(=O)c2ccc(S(=O)(=O)N3CCCCCC3)cc2)c1	x	3	x	x	x	x
COc1ccc(C(=O)Oc2c(CN3CCOCC3)cc(Cl)c3cccnc23)cc1	4	1	5	54*	-1	27
O=C(NCC1CC1)c1cccc2c1C(=O)c1ccc(N3CCCC3)cc1S2(=O)=O	x	44*	x	x	x	x
O=C(O)CCc1nc(-c2cccs2)no1	6	10	0	-5	-5	84*
O=[N+]([O-])c1ccc(NC(=S)NCCc2ccc(Cl)cc2)cc1	9	5	7	94*	-8	21
CC1(C)C(=O)Nc2ccccc2N1C(=O)COc1ccc(S(=O)(=O)N2CCOCC2)cc1Cl	9	-3	8	-19	-5	56*
CC1(C)Cc2c(ccc3ccccc23)/C(=C/C(=O)N2CCCCC2)N1	12	5	7	-43	42*	22
SMILES	MCL1 BIM primary	GLD-1 RNA inh	BCLXL inh	Mcl1 Bid PPI	Mcl-1 Bim block	Mcl1-Noxa inh
CCOC(=O)C1=C(CN2CCN(C(=O)c3ccco3)CC2)NC(=O)NC1c1ccc(F)cc1 (configuration not stated)	0	2	5	x	x	x
Cc1ccc(S(=O)(=O)/N=C(\CCl)N2CCOCC2)cc1	3	5	1	67*	-4	9
Nc1nc2ccccc2nc1N	6	-2	15	-1	6	14
CCOC(=O)N1CCC(N2Cc3cccc(C(=O)Nc4ccc(N(CC)CC)cc4C)c3C2=O)CC1	1	-4	1	x	x	x
C=CCc1c(C)nc(SCC(N)=O)[nH]c1=O	-1	-13	-1	10	0	27
Cc1nc2ncnn2c(C)c1CCC(=O)Nc1ccc(S(=O)(=O)N2CCCCCC2)cc1	0	4	8	52*	-5	21
N#Cc1c2ccccc2nc2ccccc12	7	6	37*	-5	x	26
Cc1ccc(NC(=O)CN2C(=O)S/C(=C/c3ccc(-c4cccc(C(=O)O)c4)o3)C2=O)cc1	x	x	x	-31	2	83*
O=S(=O)(NCc1ccccc1F)NCc1ccccc1F	8	5	3	-13	-1	0
CCOc1cc(C(=O)N(C)CC(=O)Nc2cccc(F)c2)ccc1OCC(=O)N1CCCCC1	-4	2	2	x	x	x
COc1cccc(N=Cc2ccc(O)cc2O)c1	43*	24	43*	-18	8	27
O=C(c1cccc(S(=O)(=O)N2CCc3ccccc3C2)c1)N1CCN(c2ccc(O)cc2)CC1	10	2	18	-46	-4	57*
Oc1c(Cl)cc(Cl)cc1/C=C/c1ccc2cccc(O)c2n1	-4	-55	4	-56	2	82*
COc1ccccc1N(Cc1cc(=O)[nH]c2ccccc12)C(=O)c1ccc([N+](=O)[O-])cc1	-6	2	-6	-8	x	-15
COC(=O)c1ccc2nc(Nc3nc4c(F)cc(F)cc4s3)sc2c1	0	0	2	64*	-3	81*
Cc1ccc(C(CCNC(C)c2cccs2)c2ccco2)cc1 (configuration not stated)	3	-3	1	-11	x	7
O=[N+]([O-])c1ccc(C2=NN(CCO)C(=Nc3ccc(OC(F)(F)F)cc3)SC2)cc1	2	7	2	-11	x	-13
Cc1nn(C2CCS(=O)(=O)C2)c(C)c1C=O (configuration not stated)	1	-8	5	-9	0	16
Cc1ccc(NC(=S)N/N=C2\CC(C)(C)Oc3ccc(O)cc32)cc1	8	5	2	-41	-9	23
Cc1occc1-c1nnc(SCC(=O)c2c(N)n(C3CC3)c(=O)[nH]c2=O)n1C	-8	-10	-4	x	x	x
C[C@@H](C(=O)NCCc1c[nH]c2ccccc12)[C@@H]1C[C@@]1(C)[C@@H](NC(=O)OCc1ccccc1)c1ccccc1	-13	-5	-7	-17	86*	-5
O=c1c2ccccc2c(C=Nc2cccc(O)c2)c(O)n1-c1ccc2c(c1)OCO2	5	2	-2	60*	-4	50
